Assay results published in PubChem BioAssay (NCI).
Where “and” joins values, the source holds several entries; their conditions need not be identical. Identical values can stand only once. About 79,000 compounds went through this panel and 15% of them were active in at least one assay; those are over-represented in the sample as a whole. More than one record can exist for a structure, and the calls need not agree. Calls of active or inactive are those of the source. Rule as the data show it: active = growth inhibition above about 70%; inactive = the rest.

Assays:
[1] = NCI Yeast Anticancer Drug Screen. Data for the rad50 strain (AID 155);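 also: 0% = growth of vehicle-only cultures of the same strain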; conditions: S. cerevisiae rad50 strain growth inhibition, stronger effect = higher value
Summary of the method: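 Cells are treated with compound, grown, and their growth is then scored against vehicle-only cultures of the same repair-deficient yeast strain.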

[2] = NCI Yeast Anticancer Drug Screen. Data for the mec2-1 strain (AID 157); conditions: S. cerevisiae mec2-1 strain, stronger effect = higher value
Summary of the method: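 Cells of the genetically defined mec2-1 yeast strain are incubated with test compound. Inhibition of growth is calculated against vehicle-treated controls.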

[3] = NCI Yeast Anticancer Drug Screen. Data for the sgs1 mgt1 strain (AID 161);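 also: 0% = growth of cultures given vehicle only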; conditions: S. cerevisiae sgs1 mgt1 strain, stronger effect = higher value
Summary of the method: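 Read-out: growth inhibition vs vehicle controls. Cells: mutant yeast strain deficient in DNA damage repair.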

[4] = NCI Yeast Anticancer Drug Screen. Data for the cln2 rad14 strain (AID 165);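 also: 0% = growth equal to vehicle treated cultures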; conditions: S. cerevisiae cln2 rad14 strain, stronger effect = higher value
Summary of the method: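 The screen exposed genetically defined yeast (cln2 rad14) to test compounds and scored growth inhibition relative to vehicle-treated controls.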

[5] = NCI Yeast Anticancer Drug Screen. Data for the bub3 strain (AID 167); conditions: S. cerevisiae bub3 mutant strain, stronger effect = higher value
Summary of the method: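 Part of a panel of yeast mutants defective in DNA damage repair or cell cycle regulation. Each strain is grown with compound, and inhibition is calculated relative to solvent-treated cultures.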

[6] = NCI Yeast Anticancer Drug Screen. Data for the mlh1 rad18 strain (AID 175); conditions: S. cerevisiae mlh1 rad18 strain growth inhibition, stronger effect = higher value
Summary of the method: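 Compound-treated yeast growth, normalised to vehicle controls. Strain bears defined DNA repair mutations.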

[7] = at 5.0 µM (retest, dose inferred, filed as 0.5)
[8] = at 50.0 µM (retest, dose inferred, filed as 5.0)

Measured: growth inhibition

O=S(c1cc(Br)ccc1O)c1cc(Br)ccc1O
active: [1]; [8] 99% | [1]; at 50.0 µM 99.3% | [2]; [8] 100% | [2]; at 50.0 µM 99.7% | [3]; [8] 99% | [3]; at 50.0 µM 99% | [4]; [8] 99% | [4]; at 50.0 µM 99.3% | [5]; [8] 99% | [5]; at 50.0 µM 99.3% | [6]; [7] 80% | [6]; [8] 100% | [6]; at 50.0 µM 99.5%
inactive: [1]; [7] 31% | [2]; [7] 49% | [3]; [7] 69% | [4]; [7] 39% | [5]; [7] 23%

C[N+]1(C)CCC(c2ccccc2)(c2ccccc2)C(=O)C1
inactive: [1]; [7] -12% | [1]; [8] -8% | [1]; at 50.0 µM 16.6% and 13.2% | [2]; [7] -15% | [2]; [8] -3% | [2]; at 50.0 µM 9.05% and 19.3% | [3]; [7] -8% | [3]; [8] -2% | [3]; at 50.0 µM 6.2% and 21.8% | [4]; [7] -9% | [4]; [8] -11% | [4]; at 50.0 µM 47.4% and -25.8% | [5]; [7] -22% | [5]; [8] -27% | [5]; at 50.0 µM -8.9% and 8.6% | [6]; [7] -10% | [6]; [8] -14% | [6]; at 50.0 µM 24.1% and -10.6%

Cc1nc2c(ccc3[nH]c4ccccc4c32)s1
inactive: [1]; [7] 7% | [2]; [7] 9% | [3]; [7] 16% | [4]; [7] -16% | [5]; [7] 8% | [6]; [7] 10%
active: [1]; [8] 99% | [1]; at 50.0 µM 90.8% | [2]; [8] 99% | [2]; at 50.0 µM 92.5% | [3]; [8] 99% | [3]; at 50.0 µM 91% | [4]; [8] 99% | [4]; at 50.0 µM 91% | [5]; [8] 99% | [5]; at 50.0 µM 91.8% | [6]; [8] 99% | [6]; at 50.0 µM 89.9%

COc1cc2c(cc1OC)C(Cc1c3ccccc3cc3ccccc13)N(C)CC2 (stereo unspecified)
active: [3]; at 50.0 µM 93.1% | [6]; at 50.0 µM 99.4%
inactive: [1]; [7] 4% | [1]; [8] 41% | [1]; at 50.0 µM 16.2% | [2]; [7] -18% | [2]; [8] 43% | [2]; at 50.0 µM 14.8% | [3]; [7] 1% | [3]; [8] 50% | [4]; [7] 0% | [4]; [8] 3% | [4]; at 50.0 µM 62.5% | [5]; [7] 0% | [5]; [8] 15% | [5]; at 50.0 µM 58.3% | [6]; [7] 3% | [6]; [8] 56%

CCOP(=O)(OCC)C(C)(CC)NC(=O)C(C(F)(F)F)C(F)(F)F (stereo unspecified)
inactive: [1]; [7] 21% | [1]; [8] 21% | [1]; at 50.0 µM -5.45% and 2.5% | [2]; [7] 23% | [2]; [8] 13% | [2]; at 50.0 µM -14.8% and 4% | [3]; [7] 16% | [3]; [8] 13% | [3]; at 50.0 µM -8.75% and -2.6% | [4]; [7] 18% | [4]; [8] 24% | [4]; at 50.0 µM 5.65% and -1.65% | [5]; [7] 20% | [5]; [8] 19% | [5]; at 50.0 µM -4.95% and -8.05% | [6]; [7] 23% | [6]; [8] 18% | [6]; at 50.0 µM 8.65% and -16.8%

Fc1cccc(CSC(=S)Nc2ccc(F)c(F)c2)c1
inactive: [1]; [7] 12% | [2]; [7] 13% | [3]; [7] 10% | [4]; [7] -2% | [5]; [7] -2% | [6]; [7] 8%
active: [1]; [8] 99% | [1]; at 50.0 µM 99.6% | [2]; [8] 99% | [2]; at 50.0 µM 99.8% | [3]; [8] 99% | [3]; at 50.0 µM 99.7% | [4]; [8] 91% | [4]; at 50.0 µM 99.5% | [5]; [8] 95% | [5]; at 50.0 µM 99.7% | [6]; [8] 99% | [6]; at 50.0 µM 99.7%

O=C1C(=Cc2c[nH]c3ccccc23)C(=O)c2ccccc21
active: [1]; [8] 93% | [2]; [8] 96% | [3]; [8] 91% | [4]; [8] 83% | [5]; [8] 95% | [6]; [8] 96%
0.1% (inactive) and 71.1% (active): [3]; at 50.0 µM
-1.65% (inactive) and 78.5% (active): [6]; at 50.0 µM
inactive: [1]; [7] 11% | [1]; at 50.0 µM -9.1% and 69.2% | [2]; [7] -24% | [2]; at 50.0 µM -6.4% and 69.5% | [3]; [7] -1% | [4]; [7] 6% | [4]; at 50.0 µM 2.15% and 32.4% | [5]; [7] 3% | [5]; at 50.0 µM -15.7% and 62.8% | [6]; [7] -1%
